Gal4-VP16 FLuc – inhibits Gal4-VP16 luciferase reporter, ROR gamma counter-screen | Drosophila S2 Gal4-VP16 UAS-luciferase, luminescence, 20 h | Potency, µM (series often up to 53.6 µM), for inactives: top-dose activity, negative = inhibition, most hits filed as inhibitors | hit rate 3.5% among 310,000 | AID 2546;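 note: Gal4-VP16 expression switched on by copper sulfate through the metallothionein promoter; potency is the fitted concentration of half-maximal effect; nearly all actives have a fitted effect of over 50% in size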
DT40 TDP1 CPT – DT40-hTDP1 cell growth loss with CPT; Potency, µM (highest dose often 46.2 µM), for the others: at the highest dose activity change, negative = growth inhibition, hits mostly inhibitors; chicken DT40 Tdp1-/-;hTDP1 cells + 20 nM CPT, ATP luminescence, 48 h; hit rate 12% among 420,000; note: potency is the fitted concentration of half-maximal effect; nearly all actives have a fitted effect of over 55% in size
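Cell growth measured by CellTiter-Glo luminescence after a minimum 48 h, 37 C compound exposure with 20 nM CPT in Tdp1-knockout DT40 cells stably expressing hTDP1, seeded 400/well; qHTS titration format.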
IL1B secr inh – inhibitors of inflammasome signaling (IL-1 beta secretion) | THP-1 LPS/ATP IL-1B secretion, AlphaLISA, 16 h; active compounds read low | hit rate 4.7% among 360,000 | activity change, % at 57.5 µM | AID 743279; in the data active = activity change below about -50%; inconclusive = mostly about -30% to -49%
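Secreted IL-1B measured by AlphaLISA bead assay after 16 h compound exposure of THP-1 cells; compounds (final up to 57.5 uM) added 1 h before LPS (250 ng/mL) and ATP (1.25 mM) stimulation; lower signal means less secretion.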
LDHA inh – LDHA (human) enzyme inhibition; AID 1347041; hit rate 0.15% among 480,000; activity change, % (values are at about 110 or 230 µM); purified LDHA, NADH/diaphorase-resazurin fluorescence; active compounds read low; in the data active = activity change below about -30%; inconclusive = mostly about -25% to -30%;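 note: plate controls were DMSO wells for no effect and wells without enzyme for full effect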
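Enzyme activity of human lactate dehydrogenase 5 (2 nM; 0.06 mM NADH, 0.2 mM pyruvate, 5 min, RT) is measured via a resazurin/diaphorase fluorescence readout of residual NADH.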
TDP1 cell noCPT – qHTS for Inhibitors of human tyrosyl-DNA phosphodiesterase 1 (TDP1): qHTS in cells in absence of CPT. DT40 Tdp1-/- hTDP1 cells, no CPT, ATP luminescence, 48 h. Potency, µM (top dose mostly 46.2 µM), without a hit: at the top dose activity change, negative = growth inhibition, actives largely listed as inhibitors. hit rate 15% among 420,000; note: potency is the fitted concentration of half-maximal effect; nearly all actives have a fitted effect of over 55% in size
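DT40 Tdp1-/-;hTDP1 cells, no CPT (DMSO vehicle only), 400 cells/well; compounds pin-transferred; ≥48 hr, 37 °C; CellTiter-Glo 30 min RT dark, luminescence read.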
RORgamma inh – inhibitors of mouse ROR gamma transcriptional activity | Drosophila S2 Gal4-RORgamma UAS-luciferase reporter, 20 h | Potency, µM (titrated, usually from 53.6 µM), for the others: top-dose activity change, negative = inhibition, hits mostly inhibitors | hit rate 5.4% among 310,000; note: potency is the fitted concentration of half-maximal effect; nearly all actives have a fitted effect of over 60% in size
Target sequence (P51450 whole entry, looked up, the tested form may be a part): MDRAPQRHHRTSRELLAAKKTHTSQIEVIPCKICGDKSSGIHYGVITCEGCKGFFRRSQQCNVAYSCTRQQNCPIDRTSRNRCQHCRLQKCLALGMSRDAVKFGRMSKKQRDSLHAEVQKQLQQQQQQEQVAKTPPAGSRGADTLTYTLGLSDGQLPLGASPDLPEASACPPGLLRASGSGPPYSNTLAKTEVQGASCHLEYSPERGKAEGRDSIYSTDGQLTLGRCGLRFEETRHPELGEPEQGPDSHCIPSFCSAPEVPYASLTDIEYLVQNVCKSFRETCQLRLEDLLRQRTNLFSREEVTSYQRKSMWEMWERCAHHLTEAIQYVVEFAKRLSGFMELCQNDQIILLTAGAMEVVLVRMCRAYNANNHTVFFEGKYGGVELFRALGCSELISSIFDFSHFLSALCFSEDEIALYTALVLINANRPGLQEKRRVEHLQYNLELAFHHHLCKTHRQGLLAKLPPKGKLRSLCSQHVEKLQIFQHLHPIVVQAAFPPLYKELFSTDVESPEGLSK
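Schneider cells (Drosophila), stable Gal4 DBD–ROR gamma + UAS-luc; 1 hr cmpd preincubation; Cu2+ induction 700 uM final; 20 hr ambient; luminescence.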
* marks the source's active call; other numbers are inactive results; i = inactive; ? = inconclusive; nt = no result shown; [ ] = remark or other dose. Hits are enriched below; roughly 18% of the tested compounds scored in any of these assays. Unless noted, calls come from the whole dose curve; as a rule, active = well fitted curve in the direction sought with a large enough effect; inconclusive = small, poorly fitted or top-dose-only effect, or another doubt; inactive = no such curve, though single readings can be large; an effect the other way counts as inactive or inconclusive. Unless noted, % is set by controls: 0 for no effect and ±100 for the full control effect.

SMILES	Gal4-VP16 FLuc	DT40 TDP1 CPT	IL1B secr inh	LDHA inh	TDP1 cell noCPT	RORgamma inh
c1ccc(-c2csc(C34CC5CC(CC(C5)C3)C4)n2)cc1	nt	nt	nt	1.9	nt	nt
COc1cc(C(=O)Nc2cccc3cccnc23)cc(OC)c1C	nt	nt	nt	0.3	nt	nt
CCOc1ccc(NC(=O)c2oc3ccccc3c2NC(=O)C(C)(C)C)cc1	nt	?	nt	5.5	18.4µM*	nt
CCOc1ccc(-n2c(-c3ccc(Br)cc3)c[n+]3c2CCCCC3)cc1	22.4µM*	4.61µM*	-78.9*	-6.4	0.366µM*	?
Cc1ccc(NC(=S)NCc2ccc3[nH]c4c(c3c2)CCCC4)cc1	2.82µM*	?	?	-6.8	13µM*	7.94µM*
Cc1ccc2c(c1)C(=C(C#N)C#N)C(=O)N2CCN1CCOCC1	3.8%	16.4µM*	13.0	17.4	?	15.4%
Clc1ccc(/C=C/c2ccnc3ccccc23)c(Cl)c1	nt	5.62µM*	nt	nt	3.55µM*	nt
COc1ccc(C(=O)C2CCCN(Cc3cccn3-c3nccs3)C2)cc1OC (stereo unspecified)	4.3%	18.4µM*	-27.7	-12.0	13µM*	-21.3%
Cc1cccc(OCC(=O)Nc2cc(C)ccc2O)c1	-16.5%	?	10.5	-2.1	?	-43.5%
COc1ccc(-c2nc(N)ncc2-c2ccc(OC)c(OC)c2)c(O)c1	0.6%	?	-52.7*	-10.8	?	16.0%
COc1cc(NC(=O)C2=C(N3CCOCC3)/C(=C\c3ccc(Cl)cc3Cl)CC2)cc(OC)c1OC	-9.4%	13µM*	-8.6	6.6	16.4µM*	38.2%
CCCn1c(CCC(=O)Nc2ccc(OCC)cc2)nc2cccnc21	nt	?	nt	-10.4	?	nt
C=CCn1c(Cc2nc3ccccc3[nH]2)n[nH]c1=S	nt	0.3%	12.5	-4.9	8.0%	-8.9%[0.365 µM]
CCCn1c(CCC(=O)Nc2cc(Cl)c(OC)cc2OC)nc2cccnc21	nt	?	nt	-5.2	16.4µM*	nt
COc1cc(/C=N/NC(N)=S)ccc1OCC(=O)Nc1ccc(C)c(C)c1	?	?	-14.8	-0.9	?	11.2µM*
Cc1ccc(NCc2cc3cc4c(cc3n(CC(=O)Nc3ccc(C)cc3)c2=O)OCCO4)cc1	nt	7.31µM*	nt	11.3	8.2µM*	nt
COc1ccc(CNC(=O)C2Cc3ccccc3S2)cc1OC (stereo unspecified)	nt	nt	nt	-4.5	nt	nt
COc1cccc(C(=O)N2N=C(c3ccccn3)CC2(O)C(F)(F)F)c1 (stereo unspecified)	5.01µM*	20.6µM*	123.0	0.1	4.61µM*	2µM*
Cc1ccc(C(=O)Nc2cc(C(F)(F)F)ccc2N2CCCCC2)cc1[N+](=O)[O-]	-13.2%	18.4µM*	-18.0	-3.2	20.6µM*	6.2%
COc1ccc(Cn2c3c(c(=O)[nH]c2=O)CN(Cc2ccccc2)CN3)cc1	nt	nt	nt	3.2	nt	nt
Cn1c(=O)c2cc(NC(=S)NC3CC3)ccc2n1Cc1cccc(C(F)(F)F)c1	nt	-22.7%	33.9	3.7	?	nt
O=C(NCc1ccc(F)cc1)c1cc(S(=O)(=O)N2CCCCC2)ccc1N1CCOCC1	nt	?	31.4	-1.6	?	nt
COc1ccc(-c2cnc(N)nc2-c2ccc(OCc3ccc(F)cc3)cc2O)cc1OC	nt	nt	nt	3.4	nt	nt
CC(=O)Nc1ccc(S(=O)(=O)NC(CC(=O)NCCc2ccccc2)C(C)C)cc1 (stereo unspecified)	0.8%	3.1%	19.1	-6.1	1.5%	39.8%
Cc1ccccc1NC(=O)c1nc2ccccc2nc1Cl	nt	nt	nt	-7.6	nt	nt
COc1cc(C(F)(F)F)c(C(=O)N(C)Cc2cc(Cl)cc(Cl)c2)cn1	-7.4%	?	15.0	-3.3	14.6µM*	25.6%
Cc1ccc2oc(-c3cc(NC(=O)CC(C)C)ccc3O)nc2c1	nt	nt	nt	5.4	nt	nt
Cc1ccc(NC(=O)CN2C(=O)NC3(CCCc4ccccc43)C2=O)c(Cl)c1 (stereo unspecified)	nt	-23.2%	9.4	-4.3	?	nt

Bioassay records: PubChem, National Center for Advancing Translational Sciences (NCATS)
